# Compound activity: PubChem BioAssay, National Center for Advancing Translational Sciences (NCATS)
# HEK293 tox: HEK 293 cell cytotoxicity | HEK 293 viability, ATP luminescence (CellTiter-Glo), 48-72 h | Potency, µM (titrated, usually from 115 µM), inactives show at the top dose activity change, negative = cytotoxicity, actives largely listed as inhibitors | 94,000 tested, 6.6% active | AID 1345083; also: nearly all actives have a fitted effect of over 60% in size
#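 qHTS cytotoxicity; HEK 293, 250 cells/well; compound pinned; 48 or 72 hr, 37 degree Celsius, 5% CO2, 95% humidity; CellTiter-Glo, 10 min RT; luminescence (ATP).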
# 3T3 cytotox: cytotoxic compounds in NIH 3T3 cells. 94,000 tested, 4.3% active. Potency, µM (series often up to 96.7 µM), for inactives: at the highest dose activity change, negative = cytotoxicity, actives largely listed as inhibitors. NIH 3T3 viability, CellTiter-Glo ATP luminescence, 48-72 h. AID 1345082; also: nearly all actives have a fitted effect of over 55% in size
#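 Luminescent ATP readout (CellTiter-Glo, 10 min RT) after 48 or 72 hr compound exposure of NIH 3T3 cells seeded at 400 cells/well in 1536-well format; quantitative HTS.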
# FLuc inh: Photinus pyralis luciferase inhibition; P08659; 76,000 tested, 2.5% active; Potency, µM (series often up to 115 µM), hits mostly inhibitors; AID 1347043; purified P. pyralis luciferase, luminescence, biochemical; also: nearly all actives have a fitted effect of over 65% in size
# Target sequence (P08659 whole entry, looked up): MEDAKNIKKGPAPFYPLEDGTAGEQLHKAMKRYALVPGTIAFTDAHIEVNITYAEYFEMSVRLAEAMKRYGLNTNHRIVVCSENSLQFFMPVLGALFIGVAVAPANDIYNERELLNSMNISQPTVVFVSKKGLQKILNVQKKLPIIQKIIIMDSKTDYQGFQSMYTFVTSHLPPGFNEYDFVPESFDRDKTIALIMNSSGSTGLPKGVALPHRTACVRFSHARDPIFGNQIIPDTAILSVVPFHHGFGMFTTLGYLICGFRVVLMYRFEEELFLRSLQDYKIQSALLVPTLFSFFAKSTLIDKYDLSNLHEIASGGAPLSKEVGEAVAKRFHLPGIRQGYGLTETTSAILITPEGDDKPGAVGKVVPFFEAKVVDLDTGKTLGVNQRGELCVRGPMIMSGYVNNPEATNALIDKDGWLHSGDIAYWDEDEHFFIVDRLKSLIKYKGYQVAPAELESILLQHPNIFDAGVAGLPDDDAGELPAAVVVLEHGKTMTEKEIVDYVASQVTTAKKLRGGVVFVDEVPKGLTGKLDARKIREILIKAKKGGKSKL
#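 Luminescence read by CCD imager after adding enzyme (10nM final) to wells holding compound, titrated in qHTS. Substrates 10uM each D-luciferin and ATP; buffer 50mM Tris acetate pH 7.5, 10mM Mg acetate, Tween-20, BSA.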
# NPR1 antag: human Npr1 receptor antagonism. Potency, µM (doses to about 46.3 µM), inactives show top-dose activity change, negative = inhibition, usual class: inhibitors. 76,000 tested, 1.6% active. HEK293 hNpr1 GloSensor cGMP, ANP-stimulated luminescence. P16066; calls by dose curve; also: nearly all actives have a fitted effect of over 60% in size
#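 HEK293 cells stably expressing human Npr1 and cGMP GloSensor pGS-40F, loaded 2 h with 2% GloSensor reagent, given compound 30 min at room temperature. Luminescence read before and 20 min after 0.1 nM hNppA.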
# An asterisk follows results filed as active; i = inactive; ? = inconclusive; . = no result given; ! = not active in a repeat; [ ] = another dose, or the depositor's remark. Shown are actives, neighbours in structure and some others; about 11% of the full set was active somewhere. Unless noted, calls follow the shape of the dose curve; as a rule, active = well fitted curve in the direction sought with a large enough effect; inconclusive = small, poorly fitted or top-dose-only effect, or another doubt; inactive = no such curve, though single readings can be large; an effect the other way counts as inactive or inconclusive. % is scaled to controls: 0 for no effect and ±100 for the full control effect; potency is read from the fitted curve at half-maximal effect.
SMILES,HEK293 tox,3T3 cytotox,FLuc inh,NPR1 antag
CCOC(=O)c1ccc(NC(=O)N2Cc3[nH]cnc3C[C@H]2c2nc(-c3ccc(OC(F)(F)F)cc3)no2)cc1,?,25µM*,?,-16%
O=C1CC(c2ccccc2)N(C(=O)CNC(=O)c2[nH]nc3c2COc2ccccc2-3)CCCCCN1 (centres undefined),32µM*,?,i,-14%
O=C(Nc1ccccc1Cl)C1CN(S(=O)(=O)C2CC2)CC12CCCCC2 (centres undefined),-25%,-16%,i,-5%
Fc1ccc(-c2cc(-c3cn[nH]c3)c3cncn3c2)cc1,?,45µM*,i,-15%[70.6 µM]
O=C(NC1CCCC1)c1cc(C2CC2)nc2onc(C3CCCN3)c12 (centres undefined),-6%,-19%,.,.
COc1cccc(-c2noc(-c3nc(-c4ccc5c(c4)OCO5)no3)n2)c1OC,-4%,-16%,i,-9%
Cc1ccc(C(=O)N2CCCC(C(=O)N3CCC(N4CCOC4=O)CC3)C2)cc1 (centres undefined),-9%,-27%,.,.
O=C(NCc1ccc(Cl)cc1)c1ccc2nnc(Cc3ccc(Cl)cc3)n2c1,45µM*,32µM*,.,.
O=C(c1cccc(Cl)c1)N1CCC(n2cc(-c3nc(-c4ccccc4)no3)nn2)C1 (centres undefined),40µM*,?,?,-16%
O=C(NC1CCN(Cc2ccc(-c3ccsc3)cc2)C1)c1ccc(C(F)(F)F)cc1 (centres undefined),-30%,-29%,.,.
CN(C)c1ccc(CNC2(Cc3cc(-c4ccccc4)on3)COC2)cc1,89µM*,-26%[174 µM],i,-7%[70.6 µM]
COc1ccccc1-n1c(=O)c(C(=O)N2CCC(c3ccccc3)CC2)nc2cccnc21,i,-3%,.,.
CCc1nc2c(c(-c3ccc(O)cc3)n1)CN(Cc1ccc(N(C)C)cc1)CC2,?,-9%,.,.
COc1cccc(-c2cccc(C(=O)N3CCCC3C(=O)NCc3cccs3)c2)c1 (centres undefined),?,-32%,.,.
COc1ccc(NC(=O)CN2C(=O)NC(c3ccc(Cl)cc3)C3=C2COC3=O)cc1Cl (centres undefined),?,25µM*,?,-21%
CCN(CC)CC(=O)N1CCCC(N2CCN(c3ccc(F)cc3)CC2)C1 (centres undefined),2%,i,i,12%
CN1C[C@@H](NC(=O)Nc2ccc(F)cc2F)C[C@H]1c1nc(-c2ccccc2)no1,63µM*,-23%[174 µM],i,?
CCNC(=O)N1C[C@@H](F)[C@@H](OCc2nc3ccc(C)cc3[nH]2)C1,1%[172 µM],3%[138 µM],63µM*,3%[70.6 µM]
COc1ccc(CN2Cc3[nH]cnc3C[C@H]2c2nc(-c3ccc4ccccc4c3)no2)cc1,45µM*,40µM*,i,-20%
Cc1nc(-c2ccc(F)cc2)n(Cc2cccc(C(F)(F)F)c2)c(=O)c1CCO,45µM*,?,i,-7%
COC(=O)c1ccc2nc(C[C@@H]3C[C@@H](C(C)C)[C@H](CNC(=O)CN(C)C)C=C3C)[nH]c2c1,35µM*,?,i,1%
COc1ccc(-c2cn3cc(C(=O)NC4CCCCC4)nc3s2)cc1,-30%,-11%,.,.
COc1ccccc1C(=O)NC1CCN(c2ccc3nnc(-c4ccccc4)n3n2)CC1,35µM*,?,.,.
CN1CCCN(C(=O)c2ccc(F)cc2)c2ccccc21,-18%,?,i,1%
CN(Cc1ccc(F)cc1)c1ccc2ncc(Nc3ccc4c(c3)OCCO4)n2n1,40µM*,?,i,-19%[70.6 µM]
SMILES,HEK293 tox,3T3 cytotox,FLuc inh,NPR1 antag
CN(Cc1cc(C[C@@H]2C[C@H](NC(=O)C(C)(C)C)C2(C)C)no1)c1ccccc1,89µM*,?,i,?
CCOC(=O)C1CCN(C(=O)c2ccc3nc(-c4ccncc4)oc3c2)CC1,-27%,-27%,.,.
COc1ccc(Nc2cnc3ccc(-c4ccc(F)cc4)nn23)cc1,?,?,i,-2%[70.6 µM]
OC(c1nc(Nc2cccc(F)c2)n[nH]1)C1CC1 (centres undefined),0%[230 µM],112µM*,?,3%[70.6 µM]
O=C(c1ccncc1)N1CCC2(CC1)CC(c1cccc(C(F)(F)F)c1)=NO2,89µM*,-23%,.,.
CCCN(C)c1nccnc1OC1CCN(C(=O)C(C)C)C1 (centres undefined),-16%,?,22µM*,-14%
COc1ccc(CN2CCC(c3nn(Cc4ccccc4)c(=O)[nH]3)CC2)cc1,-7%,-10%,i,25%
CC1=NS(=O)(=O)N(C)C=C1C(=O)OCc1nc(C)no1,3%,-3%,i,3%
O=C(c1ccc(C(F)(F)F)cc1)N1CCC2(C1)C(=NC1CCCCC1)NC(=O)N2c1cc(F)cc(F)c1 (centres undefined),-5%,25µM*,.,.
Cc1ccccc1C(=O)N1CCC(N2C(=O)c3c(c(C)nn3-c3ccccc3)C2C(C)C)C1 (centres undefined),40µM*,?,.,.
Cc1nn(C(=O)CCCC(=O)N2CCC(CCOc3ccc(F)cc3)C2)c2ccccc12 (centres undefined),4%,-1%,i,?
C#CCNC(=O)C1CCc2nnc(-c3cccc(C(F)(F)F)c3)n21 (centres undefined),-6%[172 µM],-29%[138 µM],.,.
COCCNC(=O)Cc1ccc(N(Cc2ccc(F)cc2)C(=O)c2ccco2)cc1,-31%,-22%,i,-12%
CCN1c2cc(C(=O)Nc3ccc(Cl)cc3)ccc2C(=O)N2CCCCCC21 (centres undefined),45µM*,?,i,-7%
CC(C)Oc1ccc(CN2CCC(CO)(CN3CCCC3)CC2)cc1Cl,25µM*,32µM*,i,-3%
Cc1ccc(Nc2ccnc(N3CCCC(C(=O)NCc4cccs4)C3)n2)cc1 (centres undefined),10µM*,18µM*,.,.
CNC(=O)c1cc(C)nc2onc(C3CCN(C(=O)c4ccc(F)cc4)CC3)c12,3%,-12%,.,.
CC(c1cccc(CN2CCC(CO)(CN3CCCC3)CC2)c1)N(C)C (centres undefined),?,?,i,-1%
COCCN1CCN(C[C@@H]2C=C(C)[C@H](Cc3nnc(COc4ccc(F)cc4)o3)C[C@H]2C(C)C)CC1,-33%,?,i,-8%
CC(C)CNc1ccc2c(n1)C(C)(C(=O)NC1CCOCC1)CN(Cc1ccccc1)C2 (centres undefined),79µM*,?,i,2%[70.6 µM]
CC(C)C(=O)Nc1cc(C2CCCC2)nn1C,-8%[172 µM],-14%[138 µM],.,.
COc1cccc(-c2cccc(C(=O)N3CCCC3C(=O)N3CCN(c4ncccn4)CC3)c2)c1 (centres undefined),-26%,-18%,.,.
O=C(CNC(=O)c1cccc(-c2ccsc2)c1)NCC1CC1,?,-12%[138 µM],.,.
COCCCNC(=O)c1cnc2c(c1)N(C(=O)Cc1ccc(C(C)C)cc1)CCC2,71µM*,-24%[138 µM],i,-2%[70.6 µM]
O=C(c1cccnc1)N1CCCC(n2cc(-c3nc(-c4ccccc4)no3)nn2)C1 (centres undefined),?,-40%,i,?
